hcDAF12 agonist: activators of H. contortus DAF-12 nuclear receptor; HEK293 hcDAF-12 lit1-tk-luc reporter, luminescence; 0% DMSO, 100% Δ7-dafachronic acid; hit rate 1.4% among 370,000; activation, % at 6.8 µM;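 active = activation above the mean of all tested compounds plus 3 SD, cut at about 5.5% in these data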;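 also: 100% = response to 3 µM Δ7-dafachronic acid high control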
ssDAF-12 act: activators of S. stercoralis DAF-12 nuclear receptor | HEK293 ssDAF-12/GRIP1 lit1-tk-luc reporter, luminescence; % of 3 µM dafachronic acid response | activation, % at 6.8 µM | hit rate 1% among 370,000;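 active = activation above the mean over all tested compounds plus 3 SD, cut at about 0.9% in these data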;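 also: 0% = DMSO-only wells and 100% = 3 µM delta7-dafachronic acid wells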
DAX1 inh-1: DAX1 (NR0B1) inhibition, primary screen; HEK293T StAR-luciferase reporter, SF-1/DAX-1 repression relief; AID 652010; hit rate 1.1% among 370,000; inhibition, % at 6.8 µM;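 active = inhibition above the mean over all tested compounds plus 3 SD, cut at about 3.6% in these data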;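 also: 0% = DAX-1 cells with DMSO and 100% = cells lacking DAX-1 with DMSO; higher inhibition means more luminescence from relief of DAX-1 repression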
hgDAF12 agonist: agonists of H. glycines DAF-12 nuclear receptor; HEK293 GAL4-hgDAF12 UAS-luciferase reporter, agonist luminescence; normalized to butyrate control; activation, % at 6.8 µM; hit rate 1.8% among 370,000; AID 687014;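 active = activation above a cutoff set at the mean of all screened compounds plus 3 SD, cut at about 10% in these data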;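 also: 0% = DMSO wells and 100% = sodium butyrate wells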
SMARCA2 act: increases SMARCA2 function in MMTV reporter cells | MG213 cells, MMTV-luciferase reporter, dexamethasone, overnight | activation, % at 9.1 µM | hit rate 1% among 370,000 | AID 652017; in the data active = activation above about 7.8%;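 also: 0% = vehicle wells and 100% = reference activator wells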
DAX1 inh-2: inhibits human nuclear receptor DAX1 | P51843 | HEK293 Gal4-DAX1 luciferase reporter, luminescence | inhibition, % at 6.75 µM | hit rate 0.99% among 340,000 | AID 504766;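 active = inhibition above the mean over all tested compounds plus 3 SD, cut at about 4.2% in these data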;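 also: 0% = DAX1-transfected cells with DMSO and 100% = empty-vector control cells with DMSO; inhibition shows as a rise in luminescence from relieved DAX1 repression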
Target sequence (P51843 207-470 limits assumed): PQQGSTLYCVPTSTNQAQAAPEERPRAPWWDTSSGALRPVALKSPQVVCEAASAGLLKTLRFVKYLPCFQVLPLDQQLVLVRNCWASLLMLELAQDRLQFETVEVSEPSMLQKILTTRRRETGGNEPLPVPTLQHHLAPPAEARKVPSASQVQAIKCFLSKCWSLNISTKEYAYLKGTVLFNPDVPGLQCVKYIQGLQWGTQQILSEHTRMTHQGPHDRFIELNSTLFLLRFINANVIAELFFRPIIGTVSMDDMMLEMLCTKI
An asterisk follows results filed as active; . = not tested or not shown. This is a sample that favours compounds with a hit; in the whole collection about 4.8% have one here.

SMILES | hcDAF12 agonist | ssDAF-12 act | DAX1 inh-1 | hgDAF12 agonist | SMARCA2 act | DAX1 inh-2
O=C(c1ccccc1)N1CCN(C(=O)c2nn3c(C(F)(F)F)cc(-c4ccco4)nc3c2Br)CC1 | -1 | -1 | 0 | 0 | -1 | 0
Cc1cc(C)c(Cn2c(=O)[nH][nH]c2=O)cc1Cn1c(=O)[nH][nH]c1=O | -1 | -1 | -1 | -4 | -1 | 3
COc1ccc(F)c(CN(C)CC2CCCN(CCc3ccc(F)cc3)C2)c1 (stereo not drawn) | 0 | -1 | 0 | 0 | -3 | 4.5*
S=C(c1cccs1)N1CCN(c2ccccc2)CC1 | 2 | -1 | 0 | -1 | 0 | 5.7*
Nc1ccccc1-c1nc2ccccc2[nH]1 | 2 | -1 | 4.0* | 11* | 3 | 3
CCOC(=O)[C@H]1[C@H]2COc3ccc(OC)cc3[C@@H]2N2C(=O)[C@H](C)NC(=O)[C@@]12C | -1 | -1 | 0 | 0 | 1 | 1
CCN(C(=O)COC(=O)c1ccccc1OCc1ccc(Cl)cc1)C1CCS(=O)(=O)C1 (stereo not drawn) | 1 | -1 | 0 | 2 | 8 | -1
Cn1c(CNc2ccc(F)cc2)nc2ccccc21 | 6.5* | 3.1* | 2 | 13* | 2 | 3
Oc1cccc(C2c3[nH]c4ccccc4c3CCN2Cc2ccoc2)c1 (stereo not drawn) | 4 | 1.4* | 1 | 0 | -1 | 1
O=C(Nc1nccs1)Oc1ccccc1 | 0 | -2 | 1 | -1 | 0 | 0
COC(=O)CCN(C(=O)c1cccc(OC(C)=O)c1)c1ccccn1 | 0 | -1 | 0 | 0 | -5 | 4.5*
Cc1cc(C)cc(NC(=O)c2ccc3nc[nH]c3c2)c1 | -1 | -2 | 1 | 6 | 3 | -2
Nc1c(C(=O)N2CCCC2)sc2nc3c(cc12)CCCCCC3 | 3 | -1 | 3 | 7 | 2 | 2
CCCc1cc(C(=O)Cc2ccc(F)cc2)c(O)cc1O | -1 | -1 | 0 | 0 | -1 | 0
Nc1ccc(-c2cnc(-c3ccc(N)cc3)nc2)cc1 | 4 | 1 | 2 | 10* | 2 | -3
CC(NC(=O)Nc1ccc([N+](=O)[O-])cc1)C(c1cccs1)N1CCCC1 (stereo not drawn) | -1 | -2 | -1 | -2 | 0 | -1
S=c1nc2ccccc2c2nc(-c3ccccc3Br)[nH]n12 | -1 | -1 | 0 | 0 | 1 | 0
Cc1ccc(C(=O)NCCC(=O)N2CCCC2)cc1 | 5 | 1 | 1 | 13* | 5 | 6.1*
Cc1ccc(C(=O)/C=C/N(C)C)cn1 | -2 | -1 | 2 | -1 | 1 | 6.8*
Cn1c(COc2ccccc2)nnc1SCC(=O)Nc1ccc(S(=O)(=O)Nc2nccs2)cc1 | -2 | -1 | 0 | 0 | -1 | .
O=C(Cc1ccccc1[N+](=O)[O-])N1CCc2ccccc2C1 | 4 | 1.1* | 1 | 11* | 1 | 0
NS(=O)(=O)c1ccc(CNC(=S)NC2CCCC2)cc1 | -2 | -2 | 0 | -2 | -2 | 4.5*
O=C(CN1CCN(c2nc(-c3ccccc3)cs2)CC1)Nc1ccc(Cl)cc1 | -3 | -1 | -1 | -4 | -2 | .
Cc1ccc(NC(=O)CN2CCC(NC(=O)Cc3ccccc3)CC2)c(C)c1 | -1 | 1.2* | 0 | 2 | 1 | 2
O=C(/C=C/c1ccccc1)c1ccc(NC2=NCCCS2)cc1 | 3 | -1 | 1 | 5 | 5 | 0
SMILES | hcDAF12 agonist | ssDAF-12 act | DAX1 inh-1 | hgDAF12 agonist | SMARCA2 act | DAX1 inh-2
Cc1ccsc1C(=O)OCC(=O)NCc1ccccc1 | 3 | 0 | 1 | 5 | 5 | 2
Clc1cccc(OCc2nnc(-c3ccccc3Br)o2)c1 | 0 | -1 | 1 | 2 | -10 | 1
O=C(c1cccs1)N1CCC(c2ccccc2)C1 (stereo not drawn) | 2 | 0 | 1 | 12* | 2 | 1
CC(=O)Nc1ccc(C(=O)Nc2ccc(S(=O)(=O)N3CCOCC3)cc2)cc1 | 0 | -1 | -1 | -1 | 1 | 1
OC(c1ccc(F)cc1)c1ncc(-c2ccccc2F)[nH]1 (stereo not drawn) | 2 | 0 | 3 | 11* | 1 | .
Cn1c2ccccc2c(=O)c2c(=O)n(-c3ccc(F)cc3)c(-c3cccs3)nc21 | -2 | -1 | 0 | -3 | -2 | 3
COc1cc2cc(Oc3ccc4ccc(=O)oc4c3)c(=O)oc2cc1OC(C)=O | -3 | -2 | 1 | -2 | 2 | 9.8*
CCOc1ccc(NC(=O)C2CC3CCC2C3)cc1 (stereo not drawn) | 3 | 0 | 0 | 5 | 2 | .
CSc1ccc(-c2nnn(Cc3ccccn3)n2)cc1 | 0 | 0 | 2 | 12* | 7 | 1
Cc1ccc(C)c(OCc2nc(-c3cccnc3)no2)c1 | -1 | -1 | -2 | 2 | -1 | -1
Cc1ccc(F)cc1C(=O)N1CCCC(c2cc(C(=O)Nc3ccccc3Cl)no2)C1 (stereo not drawn) | -2 | -1 | -2 | 2 | -5 | .
COc1ccccc1-c1cccc([C@@H]2C[C@H]3[C@H](CON3C)CN2C)c1 | -1 | 0 | 3.8* | -2 | -3 | 0
O=C1c2ccccc2NC(c2ccccn2)N1c1ccc(Cl)cc1 (stereo not drawn) | 6.2* | -1 | 0 | 8 | 1 | 2
Brc1ccc(-c2nc3ccc(Br)cn3c2Cc2ccccc2)cc1 | 0 | -1 | -3 | 12* | 1 | .
O=S1(=O)CC=C(CSC(=S)NC2CCS(=O)(=O)C2)C1 (stereo not drawn) | -1 | 0 | 0 | 4 | -5 | 4.3*
O=C(Nc1ccc(F)cc1)N1CCc2ccccc2C1 | 1 | 0 | 1 | 11* | 2 | 1
COC(=O)c1ccc(C2NC(C(=O)O)CS2)cc1 (stereo not drawn) | 0 | -1 | -1 | 4 | 5 | 4.6*
CCOc1ccc(Nc2nc(N)c3ccccc3n2)cc1 | 4 | 1.4* | 2 | 8 | 1 | -5
CC(=O)Nc1ccc(NC(=O)COc2ccc3c(c2)CCC3)cc1 | 0 | -1 | 0 | -1 | 2 | 2
COc1ccccc1C(=O)Nc1cc(-c2ccc(C)cc2)no1 | 4 | 1.0* | 0 | 12* | 3 | 0
Cc1[nH]n(-c2cccc(Cl)c2)c(=O)c1C=NCC(C)C | 3 | -1 | 3 | 10 | 8 | 4.3*

Bioassay records as filed in PubChem BioAssay.
